Screening results from PubChem BioAssay.
NFkB SMM – binders of NF-kB p50 subunit, primary screen, biochemical, small molecule microarray, anti-His fluorescence; Nuclear factor NF-kappa-B p105 subunit (Homo sapiens), P19838; AID 624139, 2012; anti-His fluorescence binding; 1.3% of 17,000 active; calls only;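 active = spot fluorescence over background significantly raised, with a chance value under 7% in all four replicate spots of the compound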;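 note: probe protein is his-tagged human p50 processed subunit at 1 µg/ml; raw spot fluorescence signals with no normalization applied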
STAT3 binder – STAT3 binders, primary screen, biochemical, small molecule microarray, single point, set 2 | Signal transducer and activator of transcription 3 (Homo sapiens), P40763 | calls only | His-STAT3 binding, anti-His fluorescence | AID 624138, 2012 | 0.2% of 17,000 active;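 active = compounds whose four printed spots each show fluorescence over background unusually high for their array block, chance value under 7%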
Myc binder – binders of human c-Myc, primary screen, biochemical, small molecule microarray, anti-His fluorescence; Myc proto-oncogene protein (Homo sapiens), P01106; calls only; His-c-Myc binding; 1.5% of 17,000 active;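 active = spot fluorescence over background with P-value below 7% in all four replicate spots, showing protein binding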;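 note: score is binary with 100 for all four spots passing and 0 otherwise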
Target sequence (P01106 whole entry, looked up): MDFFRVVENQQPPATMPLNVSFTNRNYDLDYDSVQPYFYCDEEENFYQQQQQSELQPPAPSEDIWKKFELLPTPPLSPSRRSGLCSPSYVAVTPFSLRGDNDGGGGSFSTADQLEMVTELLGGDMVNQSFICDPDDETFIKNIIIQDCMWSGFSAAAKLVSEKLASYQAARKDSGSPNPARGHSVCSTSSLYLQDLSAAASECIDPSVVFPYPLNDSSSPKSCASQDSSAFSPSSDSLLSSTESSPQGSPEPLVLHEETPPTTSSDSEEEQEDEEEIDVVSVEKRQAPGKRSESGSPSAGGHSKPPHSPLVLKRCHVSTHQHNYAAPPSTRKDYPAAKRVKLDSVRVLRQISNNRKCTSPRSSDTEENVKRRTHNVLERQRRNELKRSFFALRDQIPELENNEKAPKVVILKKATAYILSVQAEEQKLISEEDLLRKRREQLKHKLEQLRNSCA
mut p53 SMM – binders of human mutant p53, primary screen, biochemical, small molecule microarray, anti-GST fluorescence. mutant tumor protein p53 (GST-tagged), Homo sapiens. small molecule microarray binding. calls only. 0.4% of 17,000 active. AID 624136, 2012;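 active = compounds whose four printed spots each glow above background more than chance allows, each with a p-value under 7%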
Active calls of the source: *; i = inactive; + = active, no number. The list is not random: actives were taken first. Their share in the collection is about 2.1%.

SMILES	NFkB SMM	STAT3 binder	Myc binder	mut p53 SMM
C[C@@H]1CN([C@@H](C)CO)C(=O)c2cc(NC(=O)Cc3ccccc3)ccc2O[C@@H](C)CCCCO[C@@H]1CN(C)C(=O)CCC(F)(F)F	i	i	i	i
COC(=O)c1cccc2nc3c(C(C)O)cccc3nc12 (stereo not drawn)	i	i	+	i
C[C@H](CO)N1C[C@H](C)[C@@H](CN(C)C(=O)Nc2ccc(C(F)(F)F)cc2)Oc2c(NC(=O)NC3CCCCC3)cccc2C1=O	+	i	+	i
CC1OC(OCC2(C)C=C3C4CCC5C6(C)CCC(O)C(C)(COC7OC(CO)C(O)C(O)C7O)C6CCC5(C)C4(C)CCC3(C(=O)O)CC2)C(O)C(O)C1O (stereo not drawn)	i	i	i	i
C[C@H]1CN([C@@H](C)CO)C(=O)Cc2cc(NS(=O)(=O)c3ccc(Cl)cc3)ccc2O[C@@H]1CN(C)CC1CCCCC1	+	i	+	+
CCn1c(SCC(=O)Nc2ccccc2C)nc2ccccc2c1=O	i	i	i	i
COCCOC(=O)N1C(=O)[C@@]2(c3ccccc31)[C@H](C(=O)N1CCN(c3ncccn3)CC1)[C@H]1C(=O)O[C@H](c3ccccc3)[C@H](c3ccccc3)N1[C@@H]2c1ccc(OCCO)cc1	i	i	i	i
Cc1cccc(NC(=O)c2ccc(OC(C)C(=O)Nc3ccc(Br)cc3)cc2)c1C (stereo not drawn)	i	i	i	i
CC(C)NC(=O)Nc1cccc2c1O[C@H](CN(C)Cc1ccccc1)[C@H](C)CN([C@@H](C)CO)C2=O	i	i	i	i
C[C@@H]1CN([C@@H](C)CO)C(=O)c2cc(NC(=O)NC3CCCCC3)ccc2O[C@H]1CN(C)C(=O)Nc1ccc(C(F)(F)F)cc1	+	i	i	i
COc1ccc([Si](C)(C)[C@H]2[C@H](CCO)O[C@@]3(C(=O)N(Cc4ccccc4)c4ccc(NC(=O)[C@H](C)O)cc43)[C@@H]2C)cc1	+	i	i	+
C[C@@H]1CCCCO[C@H](CN(C)C(=O)Nc2ccccc2)[C@@H](C)CN([C@@H](C)CO)C(=O)c2cc(NC(=O)CCC(F)(F)F)ccc2O1	i	i	+	i
C[C@@H]1CN([C@@H](C)CO)C(=O)c2cccc(NC(=O)Nc3ccccc3)c2O[C@@H]1CN(C)C(=O)NC1CCCCC1	i	i	i	i
O=C1O[C@@H](c2ccccc2)[C@@H](c2ccccc2)N2[C@@H](c3ccc(O)cc3)[C@]3(C(=O)Nc4ccc(C#CCCO)cc43)[C@@H](C(=O)N3CCCCCCC3)[C@H]12	i	i	i	i
C[C@H](CO)N1C[C@H](C)[C@@H](CN(C)C(=O)Nc2cccc3ccccc23)OCCCC[C@H](C)Oc2ccc(NC(=O)c3ccncc3)cc2C1=O	+	i	+	i
COc1ccc(Cl)cc1NC(=S)NCCCN1CCCC1=O	i	i	+	i
COc1cccc(CN2CCN(C(=O)c3cc(-c4ccccn4)nc4ccc(Cl)cc34)CC2)c1	i	i	i	+
C[C@H](CO)N1C[C@H](C)[C@H](CN(C)C(=O)Nc2ccccc2)OCCCC[C@H](C)Oc2ccc(NC(=O)CCC(F)(F)F)cc2C1=O	+	i	i	i
C[C@@H]1CCCCO[C@H](CN(C)C(=O)CCC(F)(F)F)[C@H](C)CN([C@@H](C)CO)C(=O)c2cc(NC(=O)c3ccncc3)ccc2O1	+	i	i	i
C[C@@H]1CCCCO[C@H](CN(C)C(=O)CCC(F)(F)F)[C@@H](C)CN([C@@H](C)CO)C(=O)c2cc(NC(=O)CCC(F)(F)F)ccc2O1	i	i	i	i
CO[C@H]1/C=C\O[C@@]2(C)Oc3c(C)c(O)c4c(O)c(c(/C=N\N5CCN(C)CC5)c(O)c4c3C2=O)NC(=O)/C(C)=C\C=C/C(C)[C@H](O)[C@@H](C)[C@@H](O)[C@@H](C)[C@@H](OC(C)=O)[C@@H]1C (stereo partly drawn)	+	i	i	i
C[C@H](CO)N1C[C@H](C)[C@@H](CN(C)C(=O)CCC(F)(F)F)OCCCC[C@H](C)Oc2ccc(NC(=O)CCC(F)(F)F)cc2C1=O	i	i	i	i
CC1(C)CC[C@]2(C(=O)O)CC[C@]3(C)C(=CCC4[C@@]5(C)CC[C@H](O[C@@H]6OC[C@H](O)[C@H](O)[C@H]6O)[C@@](C)(CO)C5CC[C@]43C)C2C1 (stereo partly drawn)	+	i	i	i
C[C@@H]1CCCCO[C@@H](CN(C)Cc2ccc(C(F)(F)F)cc2)[C@@H](C)CN([C@H](C)CO)C(=O)c2cc(NC(=O)C3CCCCC3)ccc2O1	i	i	i	i
O=C(Nc1ccccc1)C1=C[C@H](c2ccc(C(F)(F)F)cc2)C[C@H](OCCCCO)O1	i	i	i	i
SMILES	NFkB SMM	STAT3 binder	Myc binder	mut p53 SMM
COC1OC2c3cc4c(cc3CCN(C)C2c2ccc3c(c21)OCO3)OCO4 (stereo not drawn)	i	i	i	i
C[C@H]1CCCCO[C@H](CN(C)C(=O)CCC(F)(F)F)[C@@H](C)CN([C@@H](C)CO)C(=O)c2cc(NC(=O)c3ccncc3)ccc2O1	i	i	i	i
C[C@@H]1CN([C@@H](C)CO)C(=O)c2cc(NC(=O)c3ccncc3)ccc2O[C@@H](C)CCCCO[C@@H]1CN(C)C(=O)Nc1cccc2ccccc12	i	+	i	+
COC(=O)C1=COC(O[C@@H]2O[C@H](CO)[C@@H](O)[C@H](O)[C@H]2O)[C@@H]2[C@@](C)(O)[C@@H](OC(=O)/C=C\c3ccccc3)C[C@]12O (stereo partly drawn)	i	i	i	i
COCCNC(=S)Nc1nc(OC)cc(OC)n1	i	i	+	i
C[C@@H]1O[C@@H](O[C@H]2[C@@H](O)[C@@H](C)O[C@@H](O[C@H]3[C@H](O)[C@@H](O)[C@H](O[C@H]4CC[C@@]5(C)C(CC[C@]6(C)C5C=CC5=C7CC(C)(C)CC[C@]7(CO)CC[C@]56C)[C@]4(C)CO)O[C@@H]3CO)[C@@H]2O[C@@H]2O[C@H](CO)[C@@H](O)[C@H](O)[C@H]2O)[C@H](O)[C@H](O)[C@H]1O (stereo partly drawn)	+	i	+	i
COCc1c(Br)c(C)nc(OCC(=O)O)c1C#N	+	i	+	i
CCn1c(SCc2nc3ccccc3c(=O)[nH]2)nnc1-c1ccccc1Br	i	i	i	i
COc1cc(NC(=O)C(C)Oc2ccccc2)c(Cl)cc1NC(=O)c1ccc(Cl)cc1 (stereo not drawn)	i	i	i	i
C[C@@H]1CN([C@@H](C)CO)C(=O)c2cc(NC(=O)c3ccncc3)ccc2O[C@@H](C)CCCCO[C@@H]1CN(C)C(=O)Nc1ccccc1	i	i	i	i
O=C(CSc1ncccc1C(=O)O)c1cccc([N+](=O)[O-])c1	i	i	+	i
Cc1c(CC(=O)O)c(=O)oc2c(C)c(OCC(=O)O)ccc12	i	i	i	i
Cc1ccc(S(=O)(=O)N(C)C[C@H]2OCCCC[C@H](C)Oc3ccc(NC(=O)NC4CCCCC4)cc3C(=O)N([C@H](C)CO)C[C@H]2C)cc1	i	i	+	+
Cc1cc(Cl)ccc1OC(C)C(=O)Nc1ccc(C(=O)Nc2ccccc2C(=O)O)cc1 (stereo not drawn)	i	i	+	i
O=C(O)Cc1ccc(NC(=O)CN2C(=O)c3ccccc3C2=O)cc1	i	i	i	i
